Experimental data as given in PubChem BioAssay AID1694 (National Center for Advancing Translational Sciences (NCATS), 2009).
Records with an inconclusive call do not appear. A number with no mark means an inactive call. Activity calls are given as the source filed them. The call rests on the fitted dose curve; in most records, active means well fitted curve in the direction sought with a large enough effect; inconclusive means small, poorly fitted or top-dose-only effect, or another doubt; inactive means no such curve, though single readings can be large or run the other way.

test: Confirmation Concentration-Response Assay for Inhibitors of Tau Fibril Formation, Total Fluorescence Counterscreen for Fluorescence Polarization; details: Alexa594-tau K18 total fluorescence counterscreen, interference, tau K18 with P301L mutation; series mostly up to 100 µM; fluorescence change, negative = quenching: at the top concentration
Text: NIH Molecular Libraries Probe Production Network [MLPCN] NIH Chemical Genomics Center [NCGC] MLPCN Grant: X01 MH083262-01 Assay Provider: Carlo Ballatore, University of Pennsylvania NCGC Assay Overview: The microtubule-associated protein tau is an abundant protein in the axons of neurons that stabilizes microtubules. With its ability to modulate microtubule dynamics, tau contributes directly or indirectly, to key structural and regulatory cellular functions. Particularly important is the influence tau exerts on axonal transport, which allows signaling molecules, trophic factors and other essential cellular constituents to travel along the axons. Under pathological conditions, tau becomes sequestered into insoluble aggregates called neurofibrillary tangles. This phenomenon is believed to have pathological consequences by promoting axonal transport deficits that ultimately lead to synaptic dysfunction and neuronal loss. To identify inhibitors of tau aggregation, a heparin-induced tau fibril formation assay was used that employed a recombinantly expressed fragment of tau, K18 (Q242-E372), bearing a P301L mutation (Gustke et al. 1994; Hong et al. 1998). […] Total fluorescence (555 nm excitation and 632 nm emission) was measured to identify fluorescent or absorbent compounds at this wavelength. Such compounds may be artifacts that interfere with the Alexa 594 Tau fluorescence polarization assay. Gustke, N., B. Trinczek, et al. (1994). "Domains of tau protein and interactions with microtubules." Biochemistry 33(32): 9511-22. Hong, M., V. Zhukareva, et al. (1998). "Mutation-specific functional impairments in distinct tau isoforms of hereditary FTDP-17." Science 282(5395): 1914-7. Li, W. and V. M. Lee (2006). "Characterization of two VQIXXK motifs for tau fibrillization in vitro." Biochemistry 45(51): 15692-701. von Bergen, M., S. Barghorn, et al. (2001). "Mutations of tau protein in frontotemporal dementia promote aggregation of paired helical filaments by enhancing local beta-structure." J Biol Chem 276(51): 48165-74.
For screening, 2 uL/well human K18 P301L (15 uM unlabeled and 0.24 uM Alexa 594-labeled tau final concentrations) in reagent buffer (100 mM sodium acetate pH 7) was dispensed into black solid 1536-well plates (Grenier) using a solenoid-based dispenser. Following transfer of 23 nL compound or DMSO vehicle by a pin tool, 2 uL/well heparin (20 uM final concentration) in reagent buffer was added and the plate centrifuged 15 s at 1000 RPM. Plates were incubated 6 hr at 37 C and then 1 uL/well ThT (30 uM final concentration) was added. After a 1 hr ambient incubation, the plates were read by an Envision (Perkin Elmer) to monitor Alexa 594 FP (555 nm excitation and 632 nm emission). Keywords: NIH Roadmap, MLPCN, MLI, MLSMR, NCGC, qHTS, tau, tauopathies, Alzheimer's disease, fibril, neurodegeneration, aggregation

| SMILES | fluorescence change, negative = quenching | Potency |
| --- | --- | --- |
| CC(C)c1ccc(NS(=O)(=O)c2ccc3[nH]cc(C(=O)NCCc4ccccc4)c(=O)c3c2)cc1 | -9.83% | – |
| CCOC(=O)c1nn(-c2ccccc2)c(=O)c2c(N)sc(C)c12 | -20.4% [at 57.1 µM] | – |
| O=C(Cc1ccccc1)Nc1sc2c(c1C(=O)Nc1cccc(Cl)c1)CCCC2 | -7.93% [at 57.1 µM] | – |
| O=C(Cc1ccccc1)Nc1sc2c(c1C(=O)Nc1ccc(Cl)cc1)CCOC2 | -16.6% [at 57.1 µM] | – |
| Nc1c(-c2ccncc2)cc[nH]c1=O | -12.5% | – |
| CN(C)c1ccc(N2C(=O)CSC2=S)cc1 | -26.9% | – |
| CCOC(=O)c1nn(-c2ccccc2F)c(=O)c2c(N)scc12 | -6.67% [at 57.1 µM] | – |
| Cc1cc2c(N)cccc2nn1 | 29.3% | – |
| O=C(NCc1cccnc1)C1CCN(S(=O)(=O)c2cccs2)CC1 | -5.66% | – |
| Cc1ccc(NCc2cc3cc4c(cc3n(CC(=O)Nc3ccc(C)cc3)c2=O)OCCO4)cc1 | -9.33% | – |
| COC(=O)C1CCc2sc(NC(=O)Cc3ccccc3)c(C(=O)Nc3ccc(Cl)cc3)c21 (stereo not given) | -9.79% [at 57.1 µM] | – |
| Cc1cccc(NC(=O)c2c(NC(=O)c3ccccc3)sc3c2CCCC3)c1 | -10.3% [at 57.1 µM] | – |
| NC(=O)c1nn(-c2ccccc2)c(=O)c2c(N)scc12 | 1.1% [at 57.1 µM] | – |
| Cc1ccc(NC(=O)c2c(NC(=O)Cc3ccccc3)sc3c2CCCC3)cc1 | -4.68% [at 57.1 µM] | – |
| COc1ccc(CNC(=O)Cn2nc(C)n3cccc3c2=O)cc1 | -6.66% | – |
| CN(c1ccccc1)S(=O)(=O)c1nnc(NC(=O)C2CCCCC2)s1 | -17.2% | – |
| CCOC(=O)c1nn(-c2cccc(C(F)(F)F)c2)c(=O)c2c(N)scc12 | – | 1.58 µM [quencher] (active) |
| COc1ccc2[nH]c(=O)c(CNc3cccc(C)c3)cc2c1 | -6.53% | – |
| NCCc1ccc(O)c(O)c1 | -17.2% | – |
| Cc1sc(N)c2c(=O)n(-c3ccccc3)ncc12 | -11.4% [at 57.1 µM] | – |

| SMILES | fluorescence change, negative = quenching | Potency |
| --- | --- | --- |
| Cc1[nH]c(=O)c(C#N)cc1-c1ccncc1 | 2.45% | – |
| Cn1sc(NC(=O)c2ccccc2)nc1=O | 4.66% [at 57.1 µM] | – |
| CCOC(=O)c1nn(-c2ccccc2)c(=O)c2c(N)scc12 | – | inactive |
| O=C(Cn1c(=O)c(CNc2ccccc2)cc2cc3c(cc21)OCCO3)Nc1ccccc1Cl | -14.4% | – |
| COc1ccc2[nH]c(=O)c(CNc3ccccc3OC)cc2c1 | -10.1% | – |
| COC(=O)c1c(NC(=O)CCCOc2ccc(C)cc2)sc2c1C(C(=O)OC)CC2 (stereo not given) | -0.983% | – |
| COC(=O)c1c(N)sc2c1C(C(=O)OC)CC2 (stereo not given) | -4.91% [at 57.1 µM] | – |
| Nc1cc(-c2ccncc2)c[nH]c1=O | 0.824% | – |
| COc1ccc(OC)c(NC(=O)c2c(NCc3cccs3)sc3c2CCCC3)c1 | -28.3% [at 57.1 µM] | – |
| Nc1scc2c(CO)nn(-c3ccccc3)c(=O)c12 | -2.64% [at 57.1 µM] | – |
| Cc1ccc(-c2ccc(/C=N/N=C3/NC(=O)C(CC(=O)O)S3)o2)c([N+](=O)[O-])c1 (stereo not given) | 4.37% | – |
| COc1c(Cl)cccc1NC(=O)c1c(NC(=O)Cc2ccccc2)sc2c1CCCC2 | -3.36% [at 57.1 µM] | – |
| COC(=O)c1c(NC(=O)C(C)(C)C)sc2c1C(C(=O)OC)CC2 (stereo not given) | -17% | – |
| Nc1c(-c2ccccc2)cc[nH]c1=O | -6.15% | – |
| COc1cc(/C=N/N=C2/NC(=O)C(CC(=O)O)S2)ccc1OCc1ccc(Cl)cc1 (stereo not given) | 22.5% | – |
| Cn1ncc(Cl)c1C(=O)Nc1cccc(Cl)c1 | 8.4% | – |
| NC[C@@H](O)c1ccc(O)c(O)c1 | -7.44% | – |
| COc1ccc(NC(=O)c2c(NC(=O)Cc3ccccc3)sc3c2CCCC3)cc1 | -7.74% [at 57.1 µM] | – |
| O=C(Cc1ccccc1)Nc1sc2c(c1C(=O)Nc1ccc(Br)cc1)CCCC2 | -4.5% [at 57.1 µM] | – |
| COC(=O)c1c(NC(=O)CCCOc2cccc(C)c2)sc2c1C(C(=O)OC)CC2 (stereo not given) | 2.92% | – |
